For twelve molecules, growth results are on record in the supplement of paper PMC12494721.

Molecules are shown by their SMILES. Where a name gives a salt, the structure may show the parent alone.

The test system of this experiment is Klebsiella aerogenes DSM 30053. Put plainly: growth (OD595) fold change vs plate DMSO controls (fold change (ratio)); higher = more growth. The note with it: incubation time: 27 h, anaerobic, 37 °C. The procedure, abridged: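 Anaerobic mGAM cultures in 96-well plates were grown for 27 h at 37 °C, and absorbance was then read at 595 nm. After blank and compound background correction with 20 µM compound solutions in water, a calibration factor of 5 gave OD. Growth is the fold change relative to the median of each plate's DMSO controls. Values are means of 2 biological replicates, with fold changes above 1.5 set to NA.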
On to `O=C(O)c1cc(-c2ccc(F)cc2F)ccc1O` [Diflunisal] (20 µM), for which the growth was found to be 0.985.

For the molecule `Fc1ccc([C@@H]2CCNC[C@H]2COc2ccc3c(c2)OCO3)cc1` [Paroxetine hydrochloride] (20 µM), the growth was determined as 0.971.

Take `CCN(CC)CCOC(=O)C1(C2CCCCC2)CCCCC1` [Dicyclomine hydrochloride] (20 µM): the growth was determined as 0.998.

On to `CN1[C@@H]2CC[C@H]1C[C@@H](OC(=O)c1c[nH]c3ccccc13)C2` [Tropisetron hydrochloride] (20 µM), for which the growth turned out to be 1.14.

In the case of `NC(=O)N1c2ccccc2CC(=O)c2ccccc21` [Oxcarbazepine] (20 µM), the growth amounted to 0.977.

Take `N=C(NCCCCCCNC(=N)NC(=N)Nc1ccc(Cl)cc1)NC(=N)Nc1ccc(Cl)cc1` [Chlorhexidine] (20 µM): the growth is 0.782.

On to `CC(=O)Nc1ccccc1` [Acetanilide] (20 µM), for which the growth was 1.

On to `Nc1nc(N)nc(-c2cc(Cl)ccc2Cl)n1` [Irsogladine maleate] (20 µM), for which the growth was 0.961.

For the molecule `Cc1ccsc1C(=CCCN1CCC[C@@H](C(=O)O)C1)c1sccc1C` [Tiagabine hydrochloride] (20 µM), the growth turned out to be 1.05.

Consider `CC(C)NCC(O)c1ccc(O)c(O)c1` (single isomer, unassigned; (-)) [(-) Isoproterenol hydrochloride] (20 µM), for which the growth worked out at 1.15.

Consider `CN(C)CCN(Cc1ccccc1)c1ccccn1` [Tripelennamine hydrochloride] (20 µM), for which the growth turned out to be 1.02.

Regarding `C[C@H](NCc1ccc(OCc2cccc(F)c2)cc1)C(N)=O` [Safinamide] (20 µM), the growth came to 1.
